Bioassay records as filed in PubChem.
Most compounds without a hit are left out; they make up all but 1.3% or so of the library.
CRFR2-BP ag: agonists of CRF-BP/CRF-R2 complex, primary screen, cell-based, HEK293, calcium dye fluorescence, uHTS. calcium dye fluorescence (FLIPR); percent of saturating CRF peptide response. 350,000 compounds, 0.46% hits. CRF-binding protein / CRF receptor 2 complex (human). activation, % at 13.2 µM. AID 588473, 2011;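 active means activation of at least 50%, plus an integration ratio under a set limit after plate pattern correction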;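 further: plate controls were neutral control wells without compound for no effect and CRF at EC100 for full effect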
RTF Ca sens inh: cardiac RTF calcium sensitivity inhibitors, primary screen, biochemical, IANBD-TnC fluorescence, EC70 calcium | IANBD-labeled cardiac RTF, Ca2+ fluorescence | Troponin I, cardiac muscle (Homo sapiens) + Troponin T, cardiac muscle (Homo sapiens) + … | 340,000 compounds, 0.12% hits | inhibition, % at 7.15 µM;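 active means inhibition above the mean inhibition of all tested compounds plus 3 SD, cut at about 17% in these data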;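 further: assay run at fixed EC70 calcium of 1.6 mM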
CRFBP-R2 block: antagonists of CRF-BP/CRF-R2 complex, primary screen, cell-based, HEK293, calcium dye fluorescence, uHTS. inhibition, % at 11.8 µM. 350,000 compounds, 0.59% hits. CRF-induced calcium fluorescence;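 active means inhibition of the ligand-induced calcium signal above about 50% at the single tested concentration, limit read from the data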
cardiac RTF act: cardiac RTF calcium sensitivity activators, primary screen, biochemical, IANBD-TnC fluorescence, EC20 calcium; AID 493008, 2010; 340,000 compounds, 0.24% hits; Troponin I, cardiac muscle (Homo sapiens) + Troponin T, cardiac muscle (Homo sapiens) + …; activation, % at 7.2 µM; IANBD-labeled TnC RTF fluorescence at EC20 calcium; 0% EC20 calcium, 100% full calcium;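 active means activation above the mean over all tested compounds plus 3 SD, cut at about 30% in these data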;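 further: rise in fluorescence read as greater calcium sensitivity of cardiac thin filaments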
RTF inh confirm: cardiac RTF calcium sensitivity inhibitors, confirmation, biochemical, fluorescence readout | shares compounds with RTF Ca sens inh | reconstituted cardiac thin filaments | inhibition, % at 7.15 µM | 360 compounds, 8% hits | AID 504635, 2011; in the data active means inhibition above about 18%
Active calls of the source: *.

Results for C=C[C@@]1(C)CC(=O)[C@]2(O)[C@@]3(C)[C@@H](O)CCC(C)(C)[C@@H]3[C@H](O)[C@H](OC(C)=O)[C@@]2(C)O1 ?
CRFR2-BP ag: 2; RTF Ca sens inh: 19*; CRFBP-R2 block: 28; cardiac RTF act: 6; RTF inh confirm: -5

What do the screens show for `CCCOC(=O)c1ccc(NC(=O)c2ccccc2OC)cc1`?
CRFR2-BP ag: -1; RTF Ca sens inh: -2; CRFBP-R2 block: -5; cardiac RTF act: -3

Results for CCOc1ccc(C(C)NC(=O)C2CCC2)cc1 (stereo not given) ?
CRFR2-BP ag: 0; RTF Ca sens inh: 1; CRFBP-R2 block: 2; cardiac RTF act: 8

What do the screens show for `Cc1cc(C)n2c(SCC(=O)Nc3cc(C)on3)nnc2n1`?
CRFR2-BP ag: 1; RTF Ca sens inh: 18*; CRFBP-R2 block: 4; cardiac RTF act: -4; RTF inh confirm: -5

Results for COC(=O)N/N=C(\C)c1ccc(OC(F)F)cc1OC(F)F ?
CRFR2-BP ag: -1; RTF Ca sens inh: 17*; CRFBP-R2 block: 26; cardiac RTF act: 1; RTF inh confirm: -6

What do the screens show for `Oc1ccc(-c2nc(-c3ccc(F)cc3)c(-c3ccncc3)[nH]2)cc1`?
CRFR2-BP ag: -3; RTF Ca sens inh: 20*; CRFBP-R2 block: -30; cardiac RTF act: 2; RTF inh confirm: 1

How did O=C1NCCSC1c1ccccc1 (stereo not given) do in these assays?
CRFR2-BP ag: 0; RTF Ca sens inh: -7; CRFBP-R2 block: -8; cardiac RTF act: 2

Results for CC1C/C(=C/c2ccncc2)C(=O)/C(=C/c2ccncc2)C1 (stereo not given) ?
CRFR2-BP ag: -2; RTF Ca sens inh: -9; CRFBP-R2 block: 18; cardiac RTF act: -2

How did CCCOC(=O)c1ccc(NC(=O)c2c(Cl)ccc(Cl)c2OC)cc1 do in these assays?
CRFR2-BP ag: 2; RTF Ca sens inh: 21*; CRFBP-R2 block: -16; cardiac RTF act: -6; RTF inh confirm: -2

Results for COc1ccc(S(=O)(=O)Cc2ccc(C(=O)NC(C)C)o2)cc1 ?
CRFR2-BP ag: -3; RTF Ca sens inh: -8; CRFBP-R2 block: 22; cardiac RTF act: 0

Results for Cc1cccc(NC(=O)COC(=O)CCc2c[nH]c3ccccc23)c1 ?
CRFR2-BP ag: 0; RTF Ca sens inh: 0; CRFBP-R2 block: -17; cardiac RTF act: 2

What do the screens show for `CN1C(=O)N(CC(=O)Nc2sccc2C(N)=O)C(=O)C12CCCCC2`?
CRFR2-BP ag: 0; RTF Ca sens inh: 17*; CRFBP-R2 block: 2; cardiac RTF act: 0; RTF inh confirm: -4

Results for Cc1cc(C(=O)OC2CCOC2=O)c2ccccc2n1 (stereo not given) ?
CRFR2-BP ag: -1; RTF Ca sens inh: 19*; CRFBP-R2 block: 17; cardiac RTF act: 6; RTF inh confirm: -4

How did O=C(C1CC1)N1CCc2cc(Br)cc(S(=O)(=O)NCc3ccco3)c21 do in these assays?
CRFR2-BP ag: -1; RTF Ca sens inh: 17*; CRFBP-R2 block: -2; cardiac RTF act: -5; RTF inh confirm: -4

How did O=C1C=CC2=C3c4cc(O)c(O)cc4CC3(O)COC2=C1O (stereo not given) do in these assays?
CRFR2-BP ag: -1; RTF Ca sens inh: 37*; CRFBP-R2 block: 19; cardiac RTF act: -29; RTF inh confirm: 34*

What do the screens show for `Nc1nc(-c2ccco2)c(-c2ccco2)s1`?
CRFR2-BP ag: 14; RTF Ca sens inh: 1; CRFBP-R2 block: -29; cardiac RTF act: -4

How did CCCC(C)NC1=NCCCCC1 (stereo not given) do in these assays?
CRFR2-BP ag: 2; RTF Ca sens inh: 18*; CRFBP-R2 block: 1; cardiac RTF act: 0; RTF inh confirm: -6

Results for CCCCCCOC(=O)C[N+](C)(C)CCOC1CC2CCC1(C)C2(C)C (stereo not given) ?
CRFR2-BP ag: 1; RTF Ca sens inh: 0; CRFBP-R2 block: 24; cardiac RTF act: 0
